Screens (PubChem)
Tau FP inhib = inhibitors of human tau fibril formation | AID 1468 | K18 P301L tau heparin fibrillization, Alexa594 FP, 6 h | Potency, µM (highest dose often 57.7 µM), for inactives: at the highest dose activity, negative = inhibition, most hits filed as inhibitors | hit rate 0.39% among 280,000 | P10636; further: potency means the concentration at half of the fitted maximal effect; on the % scale 0 is the no-effect control and ±100 the full control effect; nearly all actives have a fitted effect of over 55% in size
Target sequence (P10636 561-689 P618L limits assumed): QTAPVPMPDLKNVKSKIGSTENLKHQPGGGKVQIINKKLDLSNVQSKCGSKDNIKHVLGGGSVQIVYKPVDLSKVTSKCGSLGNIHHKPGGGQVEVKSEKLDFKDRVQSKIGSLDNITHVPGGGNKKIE
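Recombinant K18 P301L […], labeled with Alexa 594 at 0.24 uM over 15 uM unlabeled; heparin inducer 20 uM final; 37 C, 6 hr; FP endpoint.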
Sfp PPTase inh = inhibitors of Bacillus subtilis Sfp phosphopantetheinyl transferase. Potency, µM, without a hit: largest response in the series, negative = inhibition, most hits filed as inhibitors. Biochemical Sfp PPTase activity, qHTS. hit rate 3.5% among 310,000. Q9F4F7;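 further: the enzyme is Sfp with the accession as filed and its product quenches rhodamine fluorescence; potency means the concentration at half of the fitted maximal effect; 0% = enzyme reaction without inhibitor and -100% = no enzyme wells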
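Fluorescence-quenching assay: 15 nM Sfp-PPTase preincubated 15 min at room temperature with compound, then 5 uM rhodamine-CoA and 12.5 uM BHQ-2-labelled YbbR peptide added. Fluorescence (ex 525/em 598 nm) read at start and after 30 min; difference gives rate.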
Tau fluor cs = counter-screen for tau fibril formation inhibitors | hit rate 0.93% among 280,000 | AID 1463 | Potency, µM (top dose mostly 57.7 µM), for the others: top-dose activity change, negative = decrease | tau K18 P301L Alexa594 fluorescence, heparin fibrillization; further: potency means the concentration at half of the fitted maximal effect; on the % scale 0 is the no-effect control and ±100 the full control effect; nearly all actives have a fitted effect of over 55% in size
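Human K18 P301L tau (15 uM unlabeled plus 0.24 uM Alexa 594-labeled, final) in 100 mM sodium acetate pH 7 was mixed with compound and 20 uM heparin and incubated 6 hr at 37 C.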
Tau ThT inhib = blocks human tau fibril formation measured by thioflavin T | P10636 | recombinant tau K18 P301L, heparin-induced fibrillization, ThT fluorescence | Potency, µM (doses to about 57.4 µM), without a hit: at the top dose activity, negative = inhibition, most hits filed as inhibitors | hit rate 2.1% among 270,000 | AID 1460; further: potency means the concentration at half of the fitted maximal effect; on the % scale 0 is the no-effect control and ±100 the full control effect; nearly all actives have a fitted effect of over 55% in size
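In this qHTS, human K18 P301L tau is incubated with compound and heparin for 6 hr at 37 C, and Thioflavin T fluorescence then reports fibril load.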
Coupling enz = coupling enzyme interference in Giardia aldolase counter-screen; coupling enzyme system counterscreen, AmpLite Red fluorescence; activity change, negative = inhibition, % at 58.2 µM, hits read low; hit rate 0.67% among 290,000; AID 2472; in the data active means activity change below about -30%; further: on the % scale 0 is the no-effect control and ±100 the full control effect
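Final compound at 57.5 uM, incubated 10 min at RT with coupling enzyme reagent (glyceraldehyde-3-phosphate), then 20 min with substrate and AmpLite Red detection. Fluorescence read at 525/598 nm; tests interference with the coupling assay, not aldolase inhibition.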
tau fibril sed = reduces sedimented tau K18 P301L aggregates | shares compounds with Tau ThT inhib | AID 1720 | inhibition, % at 100 µM | hit rate 50% among 110 | recombinant tau K18 P301L (four-repeat tau fragment), sedimentation SDS-PAGE densitometry; in the data active means inhibition above about 40%; inconclusive means no clear call, values can overlap the other calls; inactive means below about 18%
* marks the source's active call; other numbers are inactive results; ? = inconclusive; · = no result shown; [ ] = remark or other dose. Compounds with a hit are over-represented: about 5.2% of the library has one in this group of screens. Unless noted, the call rests on the fitted dose curve; in most records, active means well fitted curve in the direction sought with a large enough effect; inconclusive means small, poorly fitted or top-dose-only effect, or another doubt; inactive means no such curve, though single readings can be large; an effect the other way counts as inactive or inconclusive.

SMILES	Tau FP inhib	Sfp PPTase inh	Tau fluor cs	Tau ThT inhib	Coupling enz	others
O=C(c1ccc2c(c1)N(Cc1ccc(Cl)cc1)C(=O)c1ccccc1S2=O)N1CCC(Cc2ccccc2)CC1 (stereo not drawn)	7%	·	-1%	-5%	·
CCCCNC(=S)Nc1ccc(Oc2ccccc2)cc1	6%	50µM*	?	?	6
O=C(Nc1ccc(OC(F)(F)F)cc1)Nc1cccc([N+](=O)[O-])c1	4.5µM*	?	1.8µM*[quencher]	?	-12	tau fibril sed=13
O=C(CN1CCCC1)Nc1cc(F)ccc1F	2%	11%	-4%	-5%	4
CN(C)c1ccc(N2C(=O)CSC2=S)cc1	?	-35%	?	4.5µM*	-7	tau fibril sed=11
CCC(=O)Nc1c2c(nn1-c1ccccc1C)CSC2	-13%	56µM*	4%	?	0
Nc1scc2c(C(=O)NCc3ccccc3)nn(-c3ccccc3)c(=O)c12	·	·	·	·	·	tau fibril sed=54*
Brc1ccc(C2=CSC3=NCCN23)cc1	0%	11%	-7%	-15%	0
CCCC[C@]12Cc3ccccc3[C@H](O1)C1=C(O2)C(=O)c2ccccc2C1=O	·	12%	·	·	0
O=C(O)Cn1cccc1C(=O)c1ccccc1	4%	21%	?	8.9µM*	-1
O=C(NNc1nc2ccccc2s1)Nc1ccc(Cl)c(Cl)c1	-16%	56µM*	?	?	2
CCc1cc(=O)oc2cc3occ(-c4ccc(OC)c(F)c4)c3cc12	-18%	20µM*	-17%	-8%	4
Cc1cc(NC(=O)c2ccc3c(c2)N(Cc2cccc(Cl)c2)C(=O)c2ccccc2S3(=O)=O)ccc1Br	?	·	-15%	6%	·
Cc1cc2nn(-c3ccc(F)cc3)nc2cc1NC(=O)c1cccc([N+](=O)[O-])c1C	-1%	·	-10%	-3%	·
O=C(Nc1ccc2c(c1)CCCN2C(=O)c1cccs1)c1cccc(C(F)(F)F)c1	0%	·	-27%	-7%	·
CC(C)(C)c1nc(S(=O)(=O)c2ccc(Cl)cc2)c(N2CCOCC2)o1	?	-4%	-15%	?	2
O=C(N/N=C\c1ccc(-c2ccc([N+](=O)[O-])cc2)o1)c1ccc2c(c1)OCO2	7%	-11%	?	0.89µM*	3
CCCN(C(=O)c1cc2c(s1)-c1ccccc1SC2)c1ccccc1F	-5%	·	-18%	-13%	·
CC[C@H](C)[C@H](NC(=O)[C@@H](NC(=O)[C@@H](CC(=O)NO)Cc1ccccc1)[C@@H](C)CC)C(=O)O	·	-5%	·	·	0
COCc1cc(S(=O)c2ccc(Cl)cc2)nc(C)n1 (stereo not drawn)	?	79µM*	-11%	?	0
Cn1cc(Cl)c(C(=O)Nc2cccc(Cl)c2Cl)n1	3%	2%	-4%	-10%	0	tau fibril sed=8
Clc1ccc2c(c1)C(N1CCNCC1)Cc1ccccc1S2 (stereo not drawn)	-7%	-16%	-11%	?	2
COc1ccc(/C(O)=C2\C(=O)C(=O)N(CCN3CCOCC3)C2c2ccccc2OC)cc1 (stereo not drawn)	-2%	7%	-1%	-9%	3
Nc1scc2c(C(=O)O)nn(-c3ccccc3)c(=O)c12	·	·	·	·	·	tau fibril sed=84*
O=C(O)c1cccc(-n2cccc2/C=C2/NC(=O)N(c3cccc(Cl)c3)C2=O)c1	3%	45µM*	-9%	·	3
SMILES	Tau FP inhib	Sfp PPTase inh	Tau fluor cs	Tau ThT inhib	Coupling enz	others
Cc1ccccc1NC(=O)CN1C(=O)C2C3CC(C(Br)C3Br)C2C1=O (stereo not drawn)	?	56µM*	-23%	-3%	1
COc1ccc(CN(C(=O)c2ccccc2F)C2CCS(=O)(=O)C2)cc1 (stereo not drawn)	?	·	-4%	2%	·
Cc1ccc2nc(-c3ccc4c(c3)OCCO4)cn2c1	-1%	13%	-8%	?	-27
Cn1cnnc1Sc1ccc(/C=C(\CCC(=O)O)c2nc3ccccc3s2)cc1[N+](=O)[O-]	4%	-14%	4%	5%	1
Nc1cc(N2CCOCC2)c(Cl)cc1[N+](=O)[O-]	4%	12%	5%	?	-1
COCCNC(=S)N/N=C/c1ccc(N2CCOCC2)cc1	-4%	-27%	-3%	1%	-6
CC(=O)N1c2ccc(S(=O)(=O)N3CCCCCC3)cc2CC1C(=O)NCc1ccccc1F (stereo not drawn)	3%	·	8%	12%	·
CCc1nn2c(=O)cc(COC(=O)c3ccccc3)nc2s1	-1%	·	-2%	?	·
CCOC(=O)CC1Sc2ccccc2NC1=S (stereo not drawn)	-20%	40µM*	?	?	-2
Cc1ccc(NC(=S)Nc2cccc(-c3n[nH]c(=S)o3)c2)cc1	-3%	50µM*	-30%	?	13
CN(C)NC(=S)NC1CCS(=O)(=O)C1 (stereo not drawn)	-3%	79µM*	-8%	-6%	2
O=C(Nc1cccc(-c2nc3ccccc3o2)c1)c1cc([N+](=O)[O-])ccc1N1CCOCC1	?	·	?	-22%	·	tau fibril sed=17
CCn1nccc1C(=O)Nc1cc(Cl)cc(Cl)c1	28µM*	-1%	?	?	1	tau fibril sed=?
CCOC(=O)c1nn(-c2ccc(Cl)cc2)c(=O)c2c(N)scc12	·	·	·	·	·	tau fibril sed=62*
CCOC(=O)N1CCc2c(sc3c2c(=O)n(CCc2ccccc2)c(=O)n3Cc2cc(C)ccc2C)C1	-4%	·	-1%	-7%	·
Cc1cccc(-c2cc3nc4c(c(NCc5ccco5)n3n2)CCCC4)c1	-6%	50µM*	-28%	?	-1
CCOC(=O)[C@@H](N)CS	·	28µM*	·	·	·
